Out of some 52,000 compounds screened, about 1,700 (3.3%) were called active. No stated cut-off is given here; in the data, active means survival mostly below about 52% (no sharp cut-off); inactive means mostly above about 56%. The full list was thinned out, with actives kept by preference.

This experiment has as its system Wild type. Put plainly: S. aureus survival, RN4220 and DeltatarO strains – OD600, teichoic acid synthesis inhibitors, primary screen (AID 463173). To be noted: S. aureus RN4220 wild type/DeltatarO growth, OD600, 18 h, active compounds read low, screened at 18.75 µg/mL (by protocol).
Turning to `COc1cccc(NC(c2nnc(-c3ccccc3)o2)c2ccc(F)cc2Cl)c1` (stereo unspecified), the survival is 56% (inactive).

Consider `CCN(CC)CCCNC(=O)c1nn(-c2ccc(OC)c(Cl)c2)c(=O)c2c1c1ccccc1n2C`, for which the survival was 80% (inactive). On to `CC(C)c1ccc(C(=O)Nc2ccc(-c3nc4ccccc4s3)c(Cl)c2)cc1`, for which the survival was 141% (inactive). For the compound `CCc1ccc(N2CC(c3nnc(NC(=O)c4ccco4)s3)CC2=O)cc1` (stereo unspecified), the survival was 78% (inactive). The same measure for `Cc1cccc(C(=O)OCc2cc(=O)n3ccsc3n2)c1`: 71% (inactive); for `O=C(c1ccccc1)C(C(=O)N1CCCCC1)n1ccccc1=O` (stereo unspecified): 113% (inactive). The same measure for `Cc1nn(C(=O)c2ccccc2)c(C)c1S(=O)(=O)N1CCCCCC1`: 80% (inactive); for `Cc1ccc(-n2ncc3c(NCc4ccccc4)ncnc32)cc1C`: 67% (inactive). The same measure for `Cc1ccc(-n2ncc3c(N4CCN(Cc5ccccc5)CC4)ncnc32)cc1`: 131% (inactive).

As to `O=C(NCCc1ccccc1)C(=O)NCC(c1ccco1)S(=O)(=O)c1cccs1` (stereo unspecified), the survival is 75% (inactive). Regarding `CC1(c2ccccc2)CC(C)(C)N(C(=O)c2cccc(Cl)c2)c2ccccc21` (stereo unspecified), the survival was 6% (active). For the compound `COc1ccc2[nH]c(=O)c(CN(CCCN3CCOCC3)C(=O)Nc3ccccc3)cc2c1`, the survival is 102% (inactive).

With `CCOc1ccc(NC(=O)CSc2nc(-c3cccc(Cl)c3)nc3c2Cc2c(CO)cnc(C)c2O3)cc1`, the survival was 84% (inactive). `Cc1ccc(-n2c(-c3ccc(Br)cc3)nc3c(cnn3-c3ccccc3)c2=O)cc1`: the survival is 66% (inactive). The same measure for `COc1ccc(-c2cc(C(=O)Oc3cccc(C)c3C)c3ccccc3n2)cc1`: 12% (active); for `Cc1ccc2cccc(NC(=O)c3ccc(-c4ccc(Cl)cc4Cl)o3)c2n1`: 69% (inactive). The result for `Cc1nn(S(=O)(=O)c2ccc(F)cc2)c(C)c1S(=O)(=O)N1CCCCC1` reads 71% (inactive); that for `CCC(=O)N1CCc2cc(Br)cc(S(=O)(=O)N3CCC(C(=O)Nc4ccccc4CC)CC3)c21`, 89% (inactive). The result for `CCOC(=O)CSc1nnc(-c2ccc(OC)cc2)o1` reads 72% (inactive); that for `Cc1ccc2nc(SCc3nc(-c4ccccc4C)no3)[nH]c2c1`, 27% (inactive). Take `CC1=C(C(=O)NCc2cccc(F)c2)C2(CCCCCC2)OC1=O`: the survival is 65% (inactive).

Regarding `O=C(NCCc1nc2ccccc2n1Cc1ccc(Cl)cc1Cl)c1ccco1`, the survival was 76% (inactive).

Consider `CCCCNC(=O)CSc1c2c(nc3ccc(Cl)cc13)CCCC2`, for which the survival is 66% (inactive).

As for `O=C(Cn1c(-c2cccs2)cc2cc(F)ccc21)N1CCCCC1`, the survival is 72% (inactive). The result for `CCC1CCCCN1C(=O)Cn1c(=O)cc(C(F)(F)F)c2c(C)nn(C)c21` (stereo unspecified) reads 68% (inactive); that for `Cc1ccc(S(=O)(=O)Nc2cccc(-c3ccc(N4CCC(C)CC4)nn3)c2)s1`, -3% (active).

These data come from PubChem BioAssay AID463173 (ICCB-Longwood Screening Facility, Harvard Medical School, 2010).
